These results are taken from PubChem BioAssay (Tox21).

Several values for one entry are separate records, joined by “and”; a condition that tells them apart may be missing. Identical values can stand only once. Results filed as inconclusive are left out. Where a call stands in place of a potency, no number is given. Some compounds were tested as several samples or in several runs, with calls that do not always agree. Activity calls are given as the source filed them. Calls follow the shape of the full dose curve.
Potency is read from the fitted curve at half-maximal effect.

A short description of this assay: p53 small molecule agonists, cell-based qHTS assay with human liver microsomes: qHTS cell viability counter screen (AID 1963579). Also: nearly all actives have a fitted effect of over 45% in size. The conditions noted are these: p53RE-bla HCT-116 viability, ATP luminescence, 16 h, HLM; series mostly up to 66 µM. An excerpt:
National Center for Advancing Translational Sciences [NCATS]
Division of Preclinical Innovation [DPI]
U.S. Environmental Protection Agency [EPA]
National Institutes of Environmental Health Sciences [NIEHS]
National Toxicology Program [NTP]
U.S. Food and Drug Administration [FDA]
p53, a tumor suppressor protein, is activated following cellular insult, including DNA damage and other cellular stresses. The activation of p53 regulates cell fate by inducing DNA repair, cell cycle arrest, apoptosis, or cellular senescence. The activation of p53, therefore, is a good indicator of DNA damage and other cellular stresses. […] The activation of the reporter gene under culture conditions can be detected by fluorescence intensity. This cell line was used to screen the Tox21 10K compound library in the condition of presence of human liver microsomes and to identify agonists that activate the p53 signaling pathway after in vitro metabolic activation (Ooka et al., Archive of Toxicology 96:1975-1987, 2022).
Tox21 Assay Protocol Summary:
The p53RE-bla cells were dispensed at 4,000cells/3ul/well in 1536-well black-clear bottom plates. After the assay plates were incubated at 37 C, 5% CO2 incubator for 5 hours, 23 nL of compounds dissolved in DMSO, positive controls or DMSO only was transferred to the assay plate. Following compound addition, 3 uL of human liver microsomes (XenoTech, Kansas City, KS) at final concentration of 0.5 mg/mL and 1uL of B-Nicotinamide adenine dinucleotide 2'-phosphate (NADPH) at final concentration of 0.5 mg/mL were transferred to the assay plate. The plates were incubated at 37 C for 16 hours. 1 uL of LiveBLAzer detection mixture was added to each well and the plates were incubated at room temperature in the dark for 2 h. Fluorescence intensity at 460 and 530 nm emission and 405 nm excitation were measured by an Envision plate reader. For cell viability readout that measures cytotoxicity, 4 ul/well of CellTiter-Glo reagent was added into the assay plates using a Flying Reagent Dispenser. After 30 min incubation at room temperature, the luminescence intensity in the plates was measured using a ViewLux plate reader.
Take `CNC(C)(C)Cc1ccccc1`: the Potency result was “inactive”. Same read-out and setting: the value for `Oc1ccc(Cl)cc1Cc1ccccc1` was “inactive and 41.3 µM (active)”; that for `O=NN(c1ccccc1)c1ccccc1` was “inactive”; that for `Cc1cccc(N)c1C` was “inactive”. Take `Clc1ccc(C(c2ccc(Cl)cc2)C(Cl)Cl)cc1`: the Potency entry was “inactive”. With `O=C(O)C(Cl)Br` (stereo not given), the Potency result was “inactive”.

With `COc1c(C(C)(C)C)cc([N+](=O)[O-])c(C)c1[N+](=O)[O-]`, the Potency entry is “inactive”. Consider `c1ccc2c(c1)oc1ccccc12`, for which the Potency entry was “inactive”. `CCCCC(CC)COC(=O)Cl` (stereo not given): the Potency result is “inactive”.

`CCCCN(CC)c1c([N+](=O)[O-])cc(C(F)(F)F)cc1[N+](=O)[O-]`: the Potency result is “inactive”.

With `O=C/C(Cl)=C(/Cl)C(=O)O`, the Potency result is “inactive”. On the same count and under the same terms, the result for `O=[N+]([O-])c1cccc(O)c1` reads “inactive”. On to `Cc1ncc2n1-c1ccc(Cl)cc1C(c1ccccc1F)=NC2`, for which the Potency entry was “inactive”.

For the molecule `CC1OC(C)OC(C)O1` (stereo not given), the Potency entry is “inactive”.

With `Cc1cccc(N)c1N`, the Potency entry was “inactive”. The same measure, in the same setting: the value for `C=CCc1cc(OC)c2c(c1)OCO2` was “inactive”; that for `C/C=C/CC#N` was “inactive”; that for `O=C(Cl)/C=C/C(=O)Cl` was “inactive”. The same measure, in the same setting: the result for `C[C@@H]1O[C@@H](O[C@H]2C[C@@H](O)[C@]3(CO)[C@H]4[C@H](O)C[C@]5(C)[C@@H](C6=CC(=O)OC6)CC[C@]5(O)[C@@H]4CC[C@]3(O)C2)[C@H](O)[C@H](O)[C@H]1O` reads 68.8 nM (active) and inactive; that for `CCN(CC)CCN1C(=O)CN=C(c2ccccc2F)c2cc(Cl)ccc21`, “inactive”. Consider `Cc1ccc(OP(=O)(Oc2ccc(C)cc2)Oc2ccc(C)cc2)cc1`, for which the Potency entry was “inactive”. Same read-out and setting: the result for `Cc1ccc(N)cc1N` reads “inactive”; that for `Cc1ccc(N=CN(C)C=Nc2ccc(C)cc2C)c(C)c1`, “inactive”. On the same count and under the same terms, the result for `CC(C)c1cccc(C(C)C)c1O` reads “inactive”; that for `Cc1cnc[nH]1`, “inactive”; that for `CC(C)c1ccc(OP(=O)(Oc2ccc(C(C)C)cc2)Oc2ccc(C(C)C)cc2)cc1`, “inactive”.

Regarding `CCCBr`, the Potency result is “inactive”.

As to `CC(Cl)C(=O)O` (stereo not given), the Potency result was “inactive”. On the same count and under the same terms, the result for `CN(C)CCc1ccc(O)cc1` reads “inactive”; that for `CC1CC(CC2CCC(N)C(C)C2)CCC1N` (stereo not given), “inactive”; that for `O=C(Nc1ccc(Br)cc1)c1cc(Br)cc(Br)c1O`, “inactive”. For `BrCc1ccc(Br)cc1`, the Potency entry is “inactive”. For `Nc1ncn[nH]1`, the Potency entry was “inactive”.

`CCC(C)(C)c1ccc(O)c(C(C)(C)CC)c1`: the Potency was 45.3 µM (active) and 25.7 µM (active). The same measure, in the same setting: the result for `O=[N+]([O-])c1ccccc1O` reads “inactive”; that for `Clc1ccccc1Cl`, “inactive”. On the same count and under the same terms, the value for `C=CC1(C)OC(=O)N(c2cc(Cl)cc(Cl)c2)C1=O` (stereo not given) was “inactive”. With `Brc1c(Br)c(Br)c(Oc2c(Br)c(Br)c(Br)c(Br)c2Br)c(Br)c1Br`, the activity change, negative = cytotoxicity is 1.7% [at 13.5 µM] (inactive). Turning to `C=C(C)[C@H]1Cc2c(ccc3c2O[C@@H]2COc4cc(OC)c(OC)cc4[C@@H]2C3=O)O1`, the Potency result is “inactive”. On the same count and under the same terms, the result for `CCCCCc1cc(O)cc(O)c1` reads “inactive”.
